MBNL1-CUG inh: MBNL1-poly(CUG) RNA binding inhibition; Q9NR56; TR-FRET MBNL1-His/biotin-(CUG)12 binding, 665/545 ratio; Potency, µM (doses to about 57.5 µM), without a hit: top-dose activity change, negative = inhibition, actives largely listed as inhibitors; actives 0.036% (n = 280,000); AID 2675; active = well fitted inhibition curve with a large enough effect in the signal ratio, with a control signal flat, not every such curve was filed as active; inconclusive = small, poorly fitted or top-dose-only effect, or effect the other way, or a change in a side signal; inactive = no such curve, though single readings can be large or run the other way; the % refers to the signal ratio; note: potency is the fitted concentration of half-maximal effect; % is set by controls: 0 for no effect and ±100 for the full control effect
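Ratiometric TR-FRET (665 over 545 nm, excitation 340 nm) tracks disruption of MBNL1-His/biotin-(CUG)12 complex after 60 min at room temperature, with compounds at 92 nM to 58 uM final.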
CBFb-RUNX1 inh: CBF-beta/RUNX1 interaction disruption. Q01196+Q13951. AlphaScreen CBFb-His/RUNX1-biotin binding, biochemical. Potency, µM (series often up to 59.8 µM), inactives show at the highest dose activity, negative = inhibition, most hits filed as inhibitors. 230,000 tested, under 10 active. AID 1477; note: % of control where 0% means no effect
Target sequence (Q01196 whole entry, looked up): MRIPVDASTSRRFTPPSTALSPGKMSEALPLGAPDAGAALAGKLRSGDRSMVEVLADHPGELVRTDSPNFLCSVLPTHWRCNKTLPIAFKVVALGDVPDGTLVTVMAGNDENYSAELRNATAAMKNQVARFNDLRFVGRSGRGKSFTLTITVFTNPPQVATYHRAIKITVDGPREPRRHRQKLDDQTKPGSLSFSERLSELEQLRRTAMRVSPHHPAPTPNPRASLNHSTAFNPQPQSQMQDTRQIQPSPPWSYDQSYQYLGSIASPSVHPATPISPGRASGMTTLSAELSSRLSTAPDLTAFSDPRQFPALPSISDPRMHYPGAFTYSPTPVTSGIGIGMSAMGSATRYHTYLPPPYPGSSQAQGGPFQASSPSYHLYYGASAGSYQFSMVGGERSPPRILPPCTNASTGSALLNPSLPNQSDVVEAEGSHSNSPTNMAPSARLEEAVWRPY
Target sequence (Q13951 whole entry, looked up): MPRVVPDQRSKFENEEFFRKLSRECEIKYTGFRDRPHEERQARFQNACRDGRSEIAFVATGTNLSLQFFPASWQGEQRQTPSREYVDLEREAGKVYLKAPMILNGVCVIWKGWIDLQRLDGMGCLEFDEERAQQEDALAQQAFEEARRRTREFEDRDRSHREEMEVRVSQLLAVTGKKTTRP
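Room-temperature protein-protein interaction test with 30 nM each of His-tagged CBF-beta and biotinylated RUNX1, 15 min with compound, then 90 min with nickel plus streptavidin beads. Signal read in AlphaScreen mode.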
Gal4-VP16 FLuc: counter-screen for ROR gamma inhibitors: Gal4-VP16 reporter | Drosophila S2 Gal4-VP16 UAS-luciferase, luminescence, 20 h | Potency, µM (top dose mostly 53.6 µM), without a hit: at the highest dose activity, negative = inhibition, hits mostly inhibitors | actives 3.5% (n = 310,000);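 note: Gal4-VP16 expression switched on by copper sulfate through the metallothionein promoter; potency is the fitted concentration of half-maximal effect; % is set by controls: 0 for no effect and ±100 for the full control effect; nearly all actives have a fitted effect of over 50% in size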
Six1-Eya2 blk: inhibitors of human Six1/Eya2 interaction; activity change, % (test concentration not listed); actives 0.56% (n = 360,000); AlphaScreen GST-Six1/His-Eya2 binding, biochemical; hits give low values; in the data active = activity change below about -65%; inconclusive = mostly about -30% to -63%; note: % is set by controls: 0 for no effect and ±100 for the full control effect
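Six1/Eya2 binding was read as AlphaScreen signal after compounds were pinned into GST-Six1 plus His-tagged Eya2 (5X stock 250/500 nM) in pH 8.0 Tris/NaCl/TCEP buffer, beads added, then incubated 1 h, 37 C, dark.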
RORgamma inh: ROR gamma (mouse) transcription inhibition; AID 2551; actives 5.4% (n = 310,000); P51450; Potency, µM (highest dose often 53.6 µM), for the others: top-dose activity change, negative = inhibition, usual class: inhibitors; Drosophila S2 Gal4-RORgamma UAS-luciferase reporter, 20 h; note: potency is the fitted concentration of half-maximal effect; % is set by controls: 0 for no effect and ±100 for the full control effect; nearly all actives have a fitted effect of over 60% in size
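Drosophila S2 cells stably expressing Gal4-DBD/mouse RORγ fusion under metallothionein promoter plus UAS-luciferase; compound 1 h, then 700 uM CuSO4 induction for 20 h at ambient temperature; inhibition read as reduced luminescence.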
CtBP-E1A blk: blocks the CtBP interaction with E1A | activity change, % (test concentration not listed) | actives 0.49% (n = 340,000) | AlphaScreen GST-E1A/His-CtBP binding, 1536-well; hits give low values | AID 651724; in the data active = activity change below about -65%; inconclusive = mostly about -30% to -63%; note: % is set by controls: 0 for no effect and ±100 for the full control effect
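Protein mix (5X: 125 nM each GST-E1A, His-CtBP) was incubated with pinned compound 2 h at 37 deg C in dark, in 50 mM Tris pH 8.0 buffer with 300 mM NaCl. Glutathione donor and nickel acceptor beads followed; AlphaScreen signal read after 1 h.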
Active calls of the source: *; ? = inconclusive; nt = no result given; ! = a repeat was not active; [ ] = another dose, or the depositor's remark. The list is not random: actives were taken first. Their share in the collection is about 5.5%. Unless noted, calls come from the whole dose curve; as a rule, active = well fitted curve in the direction sought with a large enough effect; inconclusive = small, poorly fitted or top-dose-only effect, or another doubt; inactive = no such curve, though single readings can be large; an effect the other way counts as inactive or inconclusive.

SMILES	MBNL1-CUG inh	CBFb-RUNX1 inh	Gal4-VP16 FLuc	Six1-Eya2 blk	RORgamma inh	CtBP-E1A blk
O=C(N/N=C\c1c(O)ccc2ccccc12)c1ccc(Cn2cccn2)o1	20.3%[11.5 µM]	-12.3%	12.6µM*	-85.6*	2.51µM*	-73.0*
COc1ccc(C)cc1NC(=O)CSc1ccc(-c2sc(C)nc2C)nn1	-0.2%	nt	-1.7%	-17.5	25.2%	-14.8
CC(=NNc1nc2ccccc2s1)c1ccncn1	nt	nt	nt	?	nt	-78.1*
CC(=O)c1cccc(N(C(=O)c2ccco2)C(C(=O)NC2CCCCC2)c2ccc(C)o2)c1 (configuration not stated)	0.5%	nt	?	-1.8	?	-2.0
Cc1sc(NC(=S)NC(=O)c2ccccc2)c(C#N)c1C	nt	nt	nt	-1.2	nt	-15.3
CCNC(=S)NNC(=O)c1cc(-c2cccnc2)nc2ccccc12	25.8%	-1.8%	?	-8.8	15.8µM*	-22.0
CCCCCN(C(=O)CCC(=O)OCc1ccccc1C(F)(F)F)c1c(N)n(CCCC)c(=O)[nH]c1=O	1.7%	nt	-15.1%	-7.2	27.7%	4.6
COc1ccc(OC)c(C2C(C(=O)N(C)C)=C(C)Nc3nc4ccccc4n32)c1 (configuration not stated)	-5.7%	3.5%	5.3%	-2.3	-22.7%	-0.6
CC(NC(=O)c1ccccc1NC(=O)CN1CCc2ccccc2C1)c1ccccc1 (configuration not stated)	-0.4%	nt	-18.2%	-7.0	25.9%	-1.9
Cc1cc(C(=O)Nc2cc(C(C)(C)C)on2)c(C)o1	-8.7%	10.5%	1.5%	15.2	10µM*	nt
C/C(=N\Nc1nc(C(C)(C)C)cs1)c1ccccc1	4.0%	nt	nt	-5.3	nt	nt
CC12CC3(C)CC(C)(C1)CC(C(=O)NC(=S)N1CCOCC1)(C2)C3	-4.6%	-4.8%	?	3.9	0.891µM*	10.0
C=C(C)C(=O)/C=C/CCC/C=C/C(=O)OCC	nt	-6.1%	-1.1%	nt	-1.4%	nt
Fc1ccccc1NC(=S)NCCc1ccccc1	-2.8%	1.1%	?	-3.7	6.31µM*	-7.8
CC(C)CC(=O)NC(=S)Nc1ccccc1C(F)(F)F	-10.4%	23.8%	?	10.5	5.62µM*	5.1
O=[N+]([O-])c1ccc(/C=N/NC(=S)Nc2ccccc2C(F)(F)F)o1	38.0%	1.6%	?	0.1	11.2µM*	-0.9
Cc1cccc(NC(=O)CNC(=O)c2cccc(S(=O)(=O)NCc3cccs3)c2)c1C	nt	nt	nt	-4.6	nt	nt
COc1cccc(Cn2c(=O)c(-c3cccc(C#N)c3)nc3cnc(Nc4ccccc4)nc32)c1	nt	nt	-11.3%	nt	-0.3%	nt
S=c1[nH]nc(C2CCCCC2)n1/N=C/c1ccccn1	-5.3%	-1.4%	-10.3%[10 µM]	3.1	-13.0%	12.4
CCCN(CC(=O)Nc1ccccc1OC)C(=O)CCC(=O)c1ccc(Cl)s1	nt	nt	nt	2.3	nt	4.7
CC1CCN(S(=O)(=O)c2ccc(C(=O)Nc3nnc(C4=COCCO4)o3)cc2)CC1	2.7%	nt	1µM*	-13.6	1.12µM*	-14.4
COc1ccc(CCNC(=O)CCCCCNc2nc(=S)[nH]c3ccccc23)cc1OC	?	-4.4%	?	?	?	-19.0
O=C(Nc1ccc(Br)cc1)c1ccc(Br)c(S(=O)(=O)Nc2cccnc2)c1	nt	-2.6%	4.5%	?	?	-65.7*
CCn1ccnc1CN(C)Cc1nc(Cc2cccc(C(F)(F)F)c2)no1	-3.5%	20.4%	?	4.4	17.8µM*	13.9
Cc1cccc2sc(NNC(=O)c3ccc(S(=O)(=O)N4CCc5ccccc5C4)cc3)nc12	67.5%	8.2%[2.36 µM]	?	0.1	-32.4%	-13.6
SMILES	MBNL1-CUG inh	CBFb-RUNX1 inh	Gal4-VP16 FLuc	Six1-Eya2 blk	RORgamma inh	CtBP-E1A blk
C=CC[C@@H](CC(=O)NCCO)C(=O)N[C@@H](C)COC(=O)[C@@H](CC=C)Cc1ccc(F)cc1	nt	nt	nt	0.5	nt	2.5
CNC(=O)NC(=O)C(C)OC(=O)CCCSc1nc2ccccc2s1 (configuration not stated)	nt	6.6%	4.47µM*	-5.4	7.08µM*	-8.7
CCCCCC(=O)NN1C(=S)N(c2ccc(OC)cc2)C(=O)C1CC(=O)Nc1ccccc1 (configuration not stated)	-3.8%	-0.2%	-7.5%	-7.4	-20.8%	-12.8
COC(=O)CCC(=O)NC(=S)Nc1ccccc1F	-5.8%	1.9%	18.0%	7.7	?	1.9
CCOc1cc(-c2nccc3cc(OC)c(OC)cc23)cc(OCC)c1OCC	-0.1%	nt	5.62µM*	-11.8	8.91µM*	0.8
CC(C)NC(=O)NC(=O)COC(=O)c1ccccc1F	-3.1%	6.7%	-11.6%	7.5	11.2µM*	6.1
CC(=O)c1ccc(NS(=O)(=O)c2ccc(CC(C)C)cc2)cc1	-1.9%	-4.4%	10µM*	1.8	?	6.0
COc1ccc(/C=N/NC(=O)c2ccc3nc[nH]c3c2)c(OC)c1	12.6%	nt	7.0%	3.3	-0.2%	nt
N#Cc1cc2c(nc1SCc1nc3ccccc3[nH]1)CCC2	?	2.1%	11.2µM*	nt	10µM*	nt
Cc1cs/c(=N/C(=S)Nc2ccccc2)n1C	30.0%	-11.1%	10µM*	5.4	1.58µM*	-5.2
S=C1Nc2ccccc2Sc2ccc(Cl)cc21	nt	-1.8%	2.82µM*	-7.0	1.78µM*	1.2
Oc1cccc(NC(=S)N=Nc2c(O)[nH]c3ccccc23)c1	?	5.8%	-3.0%	?	15.1%	-68.5*
C=CCSc1nnc(NC(=O)c2nc(SCC)ncc2Cl)s1	5.0%	-2.1%	?	-2.1	11.2µM*	-2.0
COc1ccc(S(=O)(=O)N2CCCC(C(=O)Nc3cccc(C(C)=O)c3)C2)cc1 (configuration not stated)	-1.1%	1.2%	4.47µM*	-11.7	?	-5.1
CC/C(O)=C(/C#N)c1nnc2n1CCCCC2	2.6%	-20.9%	?	-0.8	20µM*	5.8
COc1c(OC(C)=O)ccc(/C=C/c2ccc3ccccc3n2)c1[N+](=O)[O-]	15.9%	-24.1%	?	-26.8	?	?
CC(C1SC(=S)NC1=O)C1SC(=S)NC1=O (configuration not stated)	nt	nt	nt	-83.3*	nt	-72.8*
CC1=CC(=O)c2ccccc2C1=O	38.4%	15.6%	7.94µM*	0.2	11.2µM*!	-0.2
Nn1cnnc1N/N=C/c1cc(Br)cc(Br)c1O	3.5%	?	12.6µM*	-91.8*	10µM*	-90.9*
COc1ccc(/C=C/C(=O)c2cc(Cl)ccc2O)c(OC)c1	-6.0%	3.7%	28.9%	2.1	14.3%	14.9

From PubChem
